According to PubChem BioAssay (Tox21):
Records with an inconclusive call do not appear. Where a call stands in place of a potency, no number is given. Activity calls are given as the source filed them. Calls come from the whole dose curve.

Tests used:
[1] = molecular target: Acetylcholinesterase (Homo sapiens) (UniProt P22303); experiment: Acetylcholinesterase (AChE) small molecule antagonists: colormetric cell-based qHTS assay (AID 1347395); note: nearly all actives have a fitted effect of over 30% in size; note: potency is the fitted concentration of half-maximal effect
Chain of Acetylcholinesterase (Homo sapiens) (P22303 whole entry, looked up): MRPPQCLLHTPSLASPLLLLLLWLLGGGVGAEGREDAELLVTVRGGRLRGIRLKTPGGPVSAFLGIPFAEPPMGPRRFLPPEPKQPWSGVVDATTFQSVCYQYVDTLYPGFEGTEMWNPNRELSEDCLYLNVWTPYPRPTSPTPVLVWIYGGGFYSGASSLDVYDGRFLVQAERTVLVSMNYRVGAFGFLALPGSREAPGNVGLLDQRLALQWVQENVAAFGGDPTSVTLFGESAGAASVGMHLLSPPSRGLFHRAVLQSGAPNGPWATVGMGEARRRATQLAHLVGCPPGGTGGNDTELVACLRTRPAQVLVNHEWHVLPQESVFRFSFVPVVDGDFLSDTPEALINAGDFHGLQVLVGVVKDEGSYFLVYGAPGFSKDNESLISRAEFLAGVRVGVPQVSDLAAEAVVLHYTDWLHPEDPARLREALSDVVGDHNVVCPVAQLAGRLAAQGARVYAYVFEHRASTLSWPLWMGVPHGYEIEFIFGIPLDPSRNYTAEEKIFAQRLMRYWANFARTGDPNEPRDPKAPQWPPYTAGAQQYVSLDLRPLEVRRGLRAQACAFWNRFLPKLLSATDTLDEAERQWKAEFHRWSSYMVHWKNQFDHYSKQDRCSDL
Procedure, shortened: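 SH-SY5Y cells; cpd 30 min 37 C; + DTNB/acetylthiocholine, 90 min 37 C; colorimetric thiocholine read; qHTS.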

[2] = molecular target: Acetylcholinesterase (Homo sapiens) (UniProt P22303); experiment: Acetylcholinesterase (AChE) small molecule antagonists: enzyme-based qHTS assay (AID 1347397); settings: Potency: AChE enzyme activity inhibition; outcome: AChE enzyme activity inhibition; note: nearly all actives have a fitted effect of over 55% in size; note: potency is the fitted concentration of half-maximal effect
Procedure, shortened: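 Colorimetric DTNB read-out of thiocholine released from acetylthiocholine by recombinant human AChE (50 mU/mL as dispensed). Compounds were preincubated 30 min at RT before substrate/DTNB addition, with a 10 min RT reaction.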

[3] = molecular target: Acetylcholinesterase (Homo sapiens) (UniProt P22303); experiment: Acetylcholinesterase (AChE) small molecule antagonists: fluorescence cell-based qHTS assay (AID 1347398); settings: Potency: AChE activity; outcome: AChE activity; note: nearly all actives have a fitted effect of over 50% in size; note: potency is the fitted concentration of half-maximal effect
Procedure, shortened: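 SH-SY5Y, 2,000 cells/well, attached overnight; cmpd 30 min 37 C; acetylthiocholine/Thiolite Green cocktail 40 min RT; fluorescence Ex/Em 490/520 nm.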

[4] = molecular target: Acetylcholinesterase (Homo sapiens) (UniProt P22303); experiment: Acetylcholinesterase (AChE) small molecule antagonists: enzyme-based qHTS assay with human liver microsomes (AID 1347399); settings: Potency: qHTS inhibition; outcome: qHTS inhibition; note: nearly all actives have a fitted effect of over 60% in size
Procedure, shortened: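 Recombinant human AChE (50 mU/mL in the enzyme mix) and human liver microsomes (0.25 mg/mL final) were preincubated with compound and NADPH (0.25 mg/mL final) for 30 min at 37 C. Acetylthiocholine/DTNB was then added; thiocholine was read colorimetrically after 10 min at room temperature.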

| SMILES | Potency [1] | Potency [2] | Potency [3] | Potency [4] |
| --- | --- | --- | --- | --- |
| CCOC(=O)CC(=O)OCC | inactive | inactive | inactive | inactive |
| CC(NCCC(c1ccccc1)c1ccccc1)c1ccccc1 (stereo not given) | inactive | inactive | inactive | inactive |
| CC[N+](CC)(CC(=O)Nc1c(C)cccc1C)Cc1ccccc1 | inactive | inactive | inactive | inactive |
| NC(=O)CCCCC1CCSS1 (stereo not given) | inactive | inactive | inactive | inactive |
| CC(COc1ccc(C(C)(C)C)cc1)OS(=O)OCCCl (stereo not given) | inactive | inactive | inactive | inactive |
| CC(C)(Oc1ccc(Cl)cc1)C(=O)O | inactive | inactive | inactive | inactive |
| CCCCCCCCO | inactive | inactive | inactive | inactive |
| COc1ccc(C(=O)c2ccc(C)cc2)c(O)c1 | inactive | inactive | inactive | inactive |
| Nc1ccc(Oc2cccc(Oc3ccc(N)cc3)c2)cc1 | inactive | inactive | inactive | inactive |
| CO[Si](CCCNCCN)(OC)OC | inactive | inactive | inactive | inactive |
| CN(C)Cc1ccccc1O | inactive | inactive | inactive | inactive |
| O=C(O)c1ccccc1[N+](=O)[O-] | inactive | inactive | inactive | inactive |
| NCCN1CCNCC1 | inactive | inactive | inactive | inactive |
| O=[N+]([O-])c1ccc(O)c2ncccc12 | inactive | inactive | inactive | inactive |
| CC(=O)CC(=O)Nc1ccc(C)cc1C | inactive | inactive | inactive | inactive |
| CCN1CCc2nc(N)oc2CC1 | inactive | inactive | inactive | inactive |
| C/C(=C1\CCOC(=O)S1)N(C=O)Cc1cnc(C)nc1N | inactive | inactive | inactive | inactive |
| CCN(CC#N)c1cccc(C)c1 | inactive | inactive | inactive | inactive |
| CC1(C)S[C@@H]2[C@H](NC(=O)Cc3ccccc3)C(=O)N2[C@H]1C(=O)O (tested in a mixture with another compound) | inactive | inactive | inactive | inactive |
| CC(C)(CO)[C@@H](O)C(=O)NCCCO | inactive | inactive | inactive | inactive |

| SMILES | Potency [1] | Potency [2] | Potency [3] | Potency [4] |
| --- | --- | --- | --- | --- |
| N#Cc1cc(NC(=O)C(=O)O)c(Cl)c(NC(=O)C(=O)O)c1 | inactive | inactive | inactive | inactive |
| CC(C)=CCCC(C)CCO (stereo not given) | inactive | inactive | inactive | inactive |
| O=[N+]([O-])c1ccc(O)cc1 | inactive | inactive | inactive | inactive |
| CC(=O)OCCOC(C)=O | inactive | inactive | inactive | inactive |
| CC/C=C(\C)C=O | inactive | inactive | inactive | inactive |
| Cn1c(=O)[nH]c2ncn(C)c2c1=O | inactive | inactive | inactive | inactive |
| O=[N+]([O-])c1cc[n+]([O-])cc1 | inactive | inactive | inactive | inactive |
| O=C(NOCC1CC1)c1ccc(F)c(F)c1Nc1ccc(I)cc1Cl | inactive | inactive | inactive | inactive |
| C/C=C(\C)C(=O)OCCc1ccccc1 | inactive | inactive | inactive | inactive |
| CCOC(=O)COc1ccc2c(C)c(CCN(CC)CC)c(=O)oc2c1Cl | 13.8 µM (active) | 15.5 µM (active) | 6.92 µM (active) | inactive |
| OCCOCC#CCOCCO | inactive | inactive | inactive | inactive |
| Cc1cccc(C)c1NC(=O)CC12CCCN1CCC2 | inactive | inactive | inactive | inactive |
| C1CCCNCCC1 | inactive | inactive | inactive | inactive |
| CCCCCCC(=O)c1ccccc1 | inactive | inactive | inactive | inactive |
| CCCCCCCCOc1ccc(C(=O)c2ccccc2)c(O)c1 | inactive | inactive | inactive | inactive |
| C=C/C(C)=C/C/C=C(\C)CCC=C(C)C | inactive | inactive | inactive | inactive |
| Cc1ccc(O)c(C(C)(C)C)c1 | inactive | inactive | inactive | inactive |
| Cc1ccc2n[nH]nc2c1 | inactive | inactive | inactive | inactive |
| Cc1c(C2(c3cc(Br)c(O)c(Br)c3C)OS(=O)(=O)c3ccccc32)cc(Br)c(O)c1Br | inactive | inactive | inactive | inactive |
| c1ccc2[nH]c(-c3cscn3)nc2c1 | inactive | inactive | inactive | inactive |

| SMILES | Potency [1] | Potency [2] | Potency [3] | Potency [4] |
| --- | --- | --- | --- | --- |
| CCCCCCCCCCCCCOS(=O)(=O)O | inactive | inactive | inactive | inactive |
| CC1(C)CCC[C@]2(C)[C@H]3CC(=O)O[C@]3(C)CC[C@@H]12 | inactive | inactive | inactive | inactive |
| C=C(C)C(=O)OCCOC(=O)C(=C)C | inactive | inactive | inactive | inactive |
| Fc1ccccc1-c1ccccc1 | inactive | inactive | inactive | inactive |
| Nc1ncn([C@H]2C[C@H](O)[C@@H](CO)O2)c(=O)n1 | inactive | inactive | inactive | inactive |
| CCCCCCCCCCCCCC(=O)OCC | inactive | inactive | inactive | inactive |
| O=C(O)c1ccco1 | inactive | inactive | inactive | inactive |
| CC(=O)OC(C)OC(C)=O | inactive | inactive | inactive | inactive |
| Nc1ccc(Cl)c(N)c1 | inactive | inactive | inactive | inactive |
| CCCCCCCCCCO | inactive | inactive | inactive | inactive |
| CC(=O)c1nccs1 | inactive | inactive | inactive | inactive |
| Nc1nc2c(ncn2COCCO)c(=O)[nH]1 | inactive | inactive | inactive | inactive |
| CCOC(=O)CCCCCCCCC(=O)OCC | inactive | inactive | inactive | inactive |
| CN(C)CCOC(=O)C(c1ccccc1)C1(O)CCCC1 (stereo not given) | inactive | inactive | inactive | inactive |
| C=Cc1ccccn1 | inactive | inactive | inactive | inactive |
| FB(F)F | inactive | inactive | inactive | inactive |
| Cc1ccccc1C(N)=O | inactive | inactive | inactive | inactive |
| O=C=Nc1cccc(C(F)(F)F)c1 | inactive | inactive | inactive | inactive |
| CN1CCN(C)CC1 | inactive | inactive | inactive | inactive |
| COc1cc(C(=O)N2CCOCC2)cc(OC)c1OC | inactive | inactive | inactive | inactive |
